NSD2 inh: inhibitors of human NSD2 methyltransferase | NSD2-SET H3K36me1 DELFIA fluorescence, biochemical | inhibition, % at 12.5 µM | actives 0.07% (n = 44,000) | AID 624260; in the data active = inhibition above about 54%, passing the limit was not always enough;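 also: inhibitors reduce the monomethyl H3K36 fluorescence signal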
Target sequence (O96028 whole entry, looked up): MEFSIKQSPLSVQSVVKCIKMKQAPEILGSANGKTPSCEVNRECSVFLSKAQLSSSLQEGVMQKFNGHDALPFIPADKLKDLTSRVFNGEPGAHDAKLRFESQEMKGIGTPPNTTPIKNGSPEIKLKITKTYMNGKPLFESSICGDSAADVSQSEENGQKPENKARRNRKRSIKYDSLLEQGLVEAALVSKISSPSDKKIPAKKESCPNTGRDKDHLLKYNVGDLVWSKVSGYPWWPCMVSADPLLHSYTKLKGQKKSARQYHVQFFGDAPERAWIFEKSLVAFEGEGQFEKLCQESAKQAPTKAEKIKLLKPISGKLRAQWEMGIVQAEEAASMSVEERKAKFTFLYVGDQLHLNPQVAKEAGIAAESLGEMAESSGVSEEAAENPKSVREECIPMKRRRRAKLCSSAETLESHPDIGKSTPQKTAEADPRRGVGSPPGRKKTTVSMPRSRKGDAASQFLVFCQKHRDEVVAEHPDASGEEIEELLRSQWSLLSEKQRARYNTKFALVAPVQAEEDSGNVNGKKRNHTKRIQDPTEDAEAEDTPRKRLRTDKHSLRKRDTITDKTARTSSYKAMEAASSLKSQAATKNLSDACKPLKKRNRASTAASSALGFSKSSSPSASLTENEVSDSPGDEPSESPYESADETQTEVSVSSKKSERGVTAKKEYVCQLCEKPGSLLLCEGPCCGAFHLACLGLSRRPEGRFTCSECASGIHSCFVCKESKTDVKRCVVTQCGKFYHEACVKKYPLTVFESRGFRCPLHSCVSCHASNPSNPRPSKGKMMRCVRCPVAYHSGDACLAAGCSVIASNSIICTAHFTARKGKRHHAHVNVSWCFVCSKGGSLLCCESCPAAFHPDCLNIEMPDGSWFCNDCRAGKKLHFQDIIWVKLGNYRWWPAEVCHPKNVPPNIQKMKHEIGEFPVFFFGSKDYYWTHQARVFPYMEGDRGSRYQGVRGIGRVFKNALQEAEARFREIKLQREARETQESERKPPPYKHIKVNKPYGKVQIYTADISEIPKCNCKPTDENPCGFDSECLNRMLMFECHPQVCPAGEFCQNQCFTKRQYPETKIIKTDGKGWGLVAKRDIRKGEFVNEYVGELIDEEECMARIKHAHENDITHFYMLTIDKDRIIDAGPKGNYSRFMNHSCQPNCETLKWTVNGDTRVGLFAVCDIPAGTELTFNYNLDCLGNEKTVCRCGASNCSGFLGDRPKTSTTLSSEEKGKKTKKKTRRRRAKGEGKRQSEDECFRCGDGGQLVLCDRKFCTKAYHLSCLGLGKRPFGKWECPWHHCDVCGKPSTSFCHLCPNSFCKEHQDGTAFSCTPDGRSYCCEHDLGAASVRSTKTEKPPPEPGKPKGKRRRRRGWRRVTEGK
Starred values were filed as active, the others as inactive. This is one part of a sample in which hits are shown more often than they occur.

SMILES	NSD2 inh
COc1cc2c(cc1-c1coc3c4c(ccc3c1=O)OC(C)(C)C=C4)OCO2	1
Cc1ccc(S(=O)(=O)N[C@H](C(=O)NCCn2cc(CN3C(=O)COC[C@H]3c3ccccc3)nn2)C(C)C)cc1	16
Cc1ccc(C(C)C)c(OCC(=O)/C=C2\Sc3ccccc3N2C)c1	-9
COC(=O)CCCCCCC(=O)N/N=C/[C@@H](O)[C@@H](O)[C@H](O)[C@H](O)CO	4
O=C(CCCCCCC(=O)Nc1ccccc1O)N/N=C/c1cccnc1	-1
O=C(N/N=C/c1ccc(-c2ccccc2)c(F)c1)c1ccccn1	3
O=C1CSC(C23CC4CC(CC(C4)C2)C3)N1 (stereo not given)	18
COC(=O)C1=CO[C@@H](O[C@@H]2O[C@H](CO)[C@@H](O)[C@H](O)[C@H]2O)[C@H]2[C@@H]1C=CC21C=C([C@H](C)O)C(=O)O1 (stereo not given in full)	1
c1ccc2c(c1)CCCc1cc(NCCN3CCOCC3)nnc1-2	3
O=c1c(O[C@@H]2O[C@H](CO)[C@H](O)[C@H](O)[C@H]2O)c(-c2ccc(O)cc2)oc2cc(O)cc(O)c12	0
CNC(=O)C1OC(n2cnc3c(NCc4cccc(I)c4)nc(Cl)nc32)C(O)C1O (stereo not given)	-7
CCc1cc2c(SCC(=O)N3CCc4ccccc43)ncnc2s1	-4
COc1cc2c(cc1O)C(c1cccs1)N(Cc1cccc(OC(F)(F)F)c1)CC2 (stereo not given)	-3
O=C(NO)c1cccc(C(=O)N/N=C/c2ccc(O)c(O)c2O)c1	63*
CC1=CCC(C(C)(C)O[C@@H]2O[C@H](C)[C@@H](O)[C@H](O)[C@H]2O)CC1 (stereo not given in full)	-3
CC(=O)CCC1C2C(O)C(C(C)C)C(OC(=O)/C=C/c3ccccc3)CC12C (stereo not given)	-11
COc1cc(/C=N/NC(=O)CCCCCC(=O)NO)ccc1O	19
C=C(C)[C@@H]1CC=C(/C=N/NC(=O)CCCCCC(=O)O)CC1	4
O=C(CSc1nc2sc3c(c2c(=O)n1C1CCCCC1)CCCC3)Nc1ccccc1	-7
COc1c(-c2ccc(O)cc2)oc2cc(O)cc(O)c2c1=O	-2
CC(C)(C)OC(=O)NC1(/C=N/NC(=O)c2ccccn2)CCCC1	-3
N#C/C(N)=C(\C#N)N=Cc1ccc(C#N)cc1	3
C=CCNC(=O)[C@H]1[C@@H]2C(=O)O[C@@H](c3ccccc3)[C@@H](c3ccccc3)N2[C@@H](c2ccc(O)cc2)[C@]12C(=O)N(C(=O)OCCOC)c1ccc(C#CC3=CCCCC3)cc12	-3
O=C(NO)c1cccc(C(=O)N/N=C/c2cccc3ccccc23)c1	-4
[N-]=[N+]=NCc1ccccc1C[C@]1(C(=O)N2CCOCC2)N=C(c2ccc(OCCCO)cc2)O[C@H]1c1ccccc1	-4
SMILES	NSD2 inh
CC1=CC(=O)OC1(O)CCC(C)CC(=O)O (stereo not given)	75*
CSc1nc2n(n1)C(=O)CC(C)(C)N2	3
NC(=O)COc1ccccc1/C=N/NC(=O)CCCCCC(=O)NO	5
O=C(N/N=C/c1nccs1)c1ccccn1	3
COC(=O)C1=COC(OC2OC(CO)C(O)C(O)C2O)C2C1C=CC2(O)CO (stereo not given)	60*
COC(=O)CCCCCCC(=O)N/N=C/c1c(O)ccc2ccccc12	2
CC1(C)C=C(c2ccc(C3=CC(C)(C)NC(C)(C)C3)s2)CC(C)(C)N1	5
C=CCC/C=N/NC(=O)CCCCCCC(=O)O	0
C[C@H](O)c1nc2ccccc2c(=O)[nH]1	-1
O=C(NO)c1ccc(C(=O)N/N=C/c2ccccc2[N+](=O)[O-])cc1	1
COc1cc2c(cc1OC)CN(C(=O)[C@@H]1[C@H]3C(=O)O[C@H](c4ccccc4)[C@H](c4ccccc4)N3[C@H](c3ccccc3OCCO)[C@@]13C(=O)Nc1ccccc13)CC2	-1
O=C1N(O)C2(C=CCCC2)/C(=N/O)C12CCCCC2 (stereo not given)	10
COC(=O)CCCCCCC(=O)N/N=C/c1ccc(OC)cc1O	1
Cc1ccc(NCc2ccc(C(=O)Nc3ccccc3)cc2)cc1C	4
COC(=O)CCCCCCC(=O)N/N=C/c1ccc(Sc2nnc(C)n2C)o1	-6
C[C@H](CO)N1C[C@H](C)[C@@H](CN(C)Cc2ccc(Cl)c(Cl)c2)Oc2ccc(NS(=O)(=O)c3ccc(F)cc3)cc2CC1=O	8
COc1ccc(-c2nn(CCC(=O)O)c3nc(C)cc(C)c23)c(OC)c1	-3
COC(=O)CCCCCCC(=O)N/N=C/C1=CCCCC1	2
C=C(CCCCCCCC(=O)O)C(=O)O	0
COC(=O)CCCCCCC(=O)NN=C1CCCCCC1	-2
CCCCCCCC/C=C/CCCCCCCC(=O)NCCc1ccc(O)c(O)c1	13
COc1ccc(/C=N/NC(=O)CCCCCCC(=O)Nc2ccccc2O)c(OC)c1	-1
O=S(=O)(NCCCO)c1ccc(Br)cc1	5
Cc1ccc(SCc2[nH]n(-c3nc4ccccc4s3)c(=O)c2C=NCc2ccco2)cc1	-8
O=C(CCCCCCC(=O)Nc1ccccc1O)N/N=C/c1cccc(C(=O)O)c1	-5
SMILES	NSD2 inh
CC(CC[C@]1(C)C2CCC=C(CO)[C@]2(C)CC[C@H]1C)CC(=O)O (stereo not given in full)	-1
CC(=O)O[C@@H]1CC2C(C)(C)C(=O)C3OC3[C@]2(C)C2CC[C@@]3(C)[C@H](c4ccoc4)OC(=O)C4OC43[C@@]21C (stereo not given in full)	-2
C=C1[C@@H]2CC[C@H]3[C@]4(C)C[C@H](O)C[C@@H](C(=O)OC)[C@H]4CC[C@]3(C2)[C@H]1O	-7
COCC1=C2[C@@H](c3ccccc3)OB(O)C[C@@H]2[C@@H]2C(=O)N(C)C(=O)[C@@H]2C1	-3
O=C(NO)c1ccc(C(=O)N/N=C/c2ccc3ccccc3c2)cc1	62*
O=C(CCCCC(=O)N/N=C\c1ccc2c(c1)Cc1ccccc1-2)NO	-5
O=C(OCc1ccccc1O[C@@H]1O[C@H](CO)[C@@H](O)[C@H](O)[C@H]1O)c1c(O)cccc1O[C@@H]1O[C@H](CO)[C@@H](O)[C@H](O)[C@H]1O	3
COc1cc(/C(C)=C/C(C)(O)C(C)O)oc(=O)c1C (stereo not given)	8
COC(=O)CCCCCCC(=O)N/N=C/c1cccc(O)c1	6
[N-]=[N+]=NCc1ccccc1C[C@@]1(C(=O)NCCN2CCOCC2)N=C(c2ccc(OCCCO)cc2)O[C@@H]1c1ccccc1	-1
[N-]=[N+]=NC[C@H](Cc1ccccc1)NC(=O)c1ccccc1	-5
